GLP-1R agonist – agonists of human GLP-1 receptor. P43220. HEK293 GLP-1R CRE-luciferase, luminescence, 4-6 h; cells express a hypersensitive GLP-1R form. Potency, µM (highest dose often 45.6 µM), for the others: at the highest dose activation, actives largely listed as activators. 380,000 tested, 0.007% active. AID 624172; also: % of control where 0% means no effect
Target sequence (P43220 whole entry, looked up): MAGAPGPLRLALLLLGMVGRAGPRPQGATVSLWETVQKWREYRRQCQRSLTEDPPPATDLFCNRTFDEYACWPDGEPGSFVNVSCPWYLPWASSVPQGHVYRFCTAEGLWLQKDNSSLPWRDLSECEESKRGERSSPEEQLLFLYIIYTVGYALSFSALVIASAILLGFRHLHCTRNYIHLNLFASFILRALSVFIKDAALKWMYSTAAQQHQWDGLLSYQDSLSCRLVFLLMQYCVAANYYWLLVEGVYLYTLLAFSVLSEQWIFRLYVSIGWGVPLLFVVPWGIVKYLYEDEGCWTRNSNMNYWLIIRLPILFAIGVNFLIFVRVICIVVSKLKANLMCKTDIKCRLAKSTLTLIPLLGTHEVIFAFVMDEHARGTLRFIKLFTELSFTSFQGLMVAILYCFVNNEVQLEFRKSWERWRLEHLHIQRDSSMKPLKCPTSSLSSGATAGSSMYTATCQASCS
GLP1R inv ag – GLP-1 receptor (human) inverse agonism; P43220; HEK293 GLP-1R CRE-luciferase, luminescence, 24 h; GLP-1R form is constitutively active; Potency, µM (top dose mostly 38.3 µM), for the others: at the top dose activity change, negative = inhibition, hits mostly inhibitors; 410,000 tested, 1.6% active; AID 624417; also: % is scaled to controls: 0 for no effect and ±100 for the full control effect; nearly all actives have a fitted effect of over 55% in size
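Constitutively active GLP-1R drives a cAMP-responsive luciferase in stably transfected HEK293 cells; test compounds are added after overnight (12 h) attachment and left 24 hr, and signal loss in luminescence marks inhibition.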
GLP1R cytotox – cytotoxic in the GLP-1 receptor inverse agonist counter-screen | HEK293 cAMP-luciferase reporter cells, luminescence, 24 h | Potency, µM (top dose mostly 38.3 µM), for inactives: at the highest dose activity change, negative = inhibition, hits mostly inhibitors | 410,000 tested, 0.13% active;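 also: loss of luciferase light is scored as toxicity; % is scaled to controls: 0 for no effect and ±100 for the full control effect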
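A 23 nL compound transfer followed 12 hours of cell culture at 37 deg C; exposure then lasted 24 hr. Luciferase assay detection reagent was dispensed and plates read for luminescence after a 12 min room-temperature wait.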
PTHR1 agonist – agonists of human PTHR1 parathyroid hormone receptor; HEK293 GP2 PTHR1 cells, GloSensor cAMP luminescence, 1 h; 410,000 tested, 0.075% active; Potency, µM (doses to about 115 µM), for inactives: top-dose activation, actives largely listed as activators; Q03431; AID 743266; also: nearly all actives have a fitted effect of over 55% in size
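HEK-293-derived GP2 cells expressing PTHR1 and a GloSensor cAMP reporter, 3,000/well, plated overnight, given luciferin plus IBMX (each 0.5 mM as added) for 1 h at 37 °C, then compound for 1 h at 37 °C. Luminescence was read after 15 min at room temperature.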
Active calls of the source: *; i = inactive; ? = inconclusive; / = no result shown; [ ] = dose if it differs, or a comment. In the library only some 1.7% were active in any assay of this set; here they are far more common. Calls follow the shape of the dose curve; as a rule, active = well fitted curve in the direction sought with a large enough effect; inconclusive = small, poorly fitted or top-dose-only effect, or another doubt; inactive = no such curve, though single readings can be large; an effect the other way counts as inactive or inconclusive. Potency is read from the fitted curve at half-maximal effect.

SMILES	GLP-1R agonist	GLP1R inv ag	GLP1R cytotox	PTHR1 agonist
O=C(C1=C[C@H](c2ccc(C(F)(F)F)cc2)C[C@H](OCc2ccc(CO)cc2)O1)N1CCN(Cc2ccc3c(c2)OCO3)CC1	-0.8%	10µM*	-11.1%	-13.4%
COc1ccccc1OCC(=O)NNC(=O)C1CCN(c2ncnc3sc(C)c(C)c23)CC1	-4.7%	?	-16.4%	-34.4%
O=C(NC(c1ccccc1)c1ccc2ccccc2n1)C1CCN(CCOc2ccc(Cl)cc2)CC1 (configuration not stated)	-20.1%	11.2µM*	-5.2%	-93.4%
O=C(COC(=O)c1cc(=O)[nH]c2ccccc12)c1cccs1	17.3%	5.9%	3.7%	-19.4%
COc1ccccc1CNC(=O)Cn1c(-c2cccs2)cc2cc(F)ccc21	/	13.6%	-5.4%	50.1µM*
Cc1ccc(NCCCn2cnc(C(=O)Nc3ccc(C)c(C)c3)n2)cc1C	-0.3%	-28.5%	-7.0%	i
COc1cc(CN(C2CC2)S(=O)(=O)c2ccccc2Br)cc(OC)c1	24.4%	10µM*	8.3%	i
CN1CCc2c(n(CC(O)CNCc3ccccc3)c3ccccc23)C1=O (configuration not stated)	-3.7%	?	-9.6%	-1.5%
Nc1ccccc1C(=O)NCC1(c2ccccc2)CCCC1	-3.7%	3.16µM*	-0.4%	-22.8%
Cc1occc1-c1nnc(SCC(=O)Nc2ccccc2)n1CCc1ccccc1	0.9%	11.2µM*	-14.4%	i
CCN(C(=O)c1ccc2c(c1)OCO2)C12CC3CC(CC(C3)C1)C2	27.6%	11.2µM*	1.4%	-16.3%
CN(C)CCN(C(=O)c1ccc2ccccc2c1)c1nc2cc3c(cc2s1)OCCO3	2.2%	?	-6.5%	-8.5%
Cn1nc(C(=O)Nc2sc3c(c2C#N)CCCC3)ccc1=O	0.3%	-0.3%	4.9%	44.7µM*
Cc1[nH]c2ccccc2c1/C=N/NC(=O)c1cccc([N+](=O)[O-])c1	6.2%	-30.0%	20.7%	-61.6%
CC(C)OC(=O)OCOP(=O)(CO[C@H](C)Cn1cnc2c(N)ncnc21)OCOC(=O)OC(C)C	10.2%	/	/	/
O=c1c2cnn(-c3ccccc3)c2nc(-c2cccs2)n1-c1ccc(Cl)cc1	2.6%	2.8%	-2.9%	-85.3%[57.5 µM]
O=C1/C(=C/c2cccc(Br)c2)SC(=S)N1CCC(=O)N(CCO)c1ccccc1	-0.5%	11.2µM*	15.9%	i
C=CCn1c(SCC(=O)Nc2c(C)n(C)n(-c3ccccc3)c2=O)nc2sc(C)c(-c3ccccc3)c2c1=O	3.6%	3.16µM*	-2.6%	-14.8%[57.5 µM]
Cc1cc(Br)ccc1NC(=O)CN1C(=O)C2C3CC(c4ccccc4)C(C3)C2C1=O (configuration not stated)	-7.9%	10µM*	-14.3%	-40.2%
CCOc1cccc2sc(N(CCCN(C)C)C(=O)c3ccc(S(=O)(=O)N(CC)Cc4ccccc4)cc3)nc12	-1.6%	3.98µM*	?	-24.3%
CC(C)(C)c1cc(CCC(=O)N2CCCC2)cc(C(C)(C)C)c1O	-1.1%	?	12.4%	-12.2%
COC(=O)NC1CC2C=CC1C1C=CC21 (configuration not stated)	1.2%	16.3%	-9.2%	i
CCCC[C@@H]1CNC(=S)N1CCc1cccc2ccccc12	20.1%	3.55µM*	-0.5%	-25.1%
CCN1CCN(C(=O)CN(c2cccc(Br)c2)S(=O)(=O)c2ccccc2)CC1	0.4%	-0.3%	-1.3%	i
CCN(CC)C(=O)C1=C(C)N(CCCOC)C(=O)C(CC(=O)NC2CC2)C1 (configuration not stated)	-0.6%	9.5%	-0.8%	-7.7%
Cc1c(C(=O)N2CCN(c3ncccn3)CC2)oc2c(Cl)cccc12	19.3%	47.7%	4.2%	-29.2%
CCOc1ccccc1NS(=O)(=O)c1ccc2c(c1)CC(C)N2C(=O)C1CCC1 (configuration not stated)	/	?	13.4%	i
CN(C)CCCN(C(=O)c1ccc(S(=O)(=O)N(C)Cc2ccccc2)cc1)c1nc2cc3c(cc2s1)OCO3	0.0%	7.08µM*	?	i
O=C(N/N=C/c1ccccc1[N+](=O)[O-])c1ccc2c(c1)OCCO2	11.0%	-13.8%	-5.9%	-29.4%

Screening results from PubChem.
